This is an account of results in PubChem BioAssay AID2235 (The Scripps Research Institute Molecular Screening Center, 2010).

Among all 320,000 compounds or so, about 2,800 (0.88%) were called active. Many of the other results were omitted from the sample, so actives are more common in it than they were. Unmarked numbers belong to inactive results.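 The calls were made as follows: active = inhibition above the mean inhibition of all tested compounds plus 3 SD, computed separately for each screening campaign (cut at about 15% in these data); inactive = the rest.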

This assay deals with Serine/threonine-protein phosphatase PP1-alpha catalytic subunit (Homo sapiens) (UniProt P62136). Put plainly: inhibition of human PP1 catalytic subunit – biochemical, fluorescence, OMFP substrate, single point, counter-screen for PP5 inhibitor project, primary screen (AID 2235). As to conditions: purified PP1alpha, at 6.7 µM, hits give high values.
Sequence of Serine/threonine-protein phosphatase PP1-alpha catalytic subunit (Homo sapiens) (P62136 whole entry, looked up): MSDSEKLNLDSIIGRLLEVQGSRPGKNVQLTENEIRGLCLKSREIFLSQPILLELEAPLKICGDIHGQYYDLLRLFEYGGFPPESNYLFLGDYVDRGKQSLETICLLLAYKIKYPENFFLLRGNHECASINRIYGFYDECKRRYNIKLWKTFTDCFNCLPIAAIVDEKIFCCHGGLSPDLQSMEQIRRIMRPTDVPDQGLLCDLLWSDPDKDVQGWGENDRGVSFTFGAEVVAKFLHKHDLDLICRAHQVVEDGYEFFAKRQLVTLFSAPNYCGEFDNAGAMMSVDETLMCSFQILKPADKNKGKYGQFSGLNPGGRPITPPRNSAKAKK
As to `Cc1cc(C)c(S(=O)(=O)NCCCN2CCOCC2)cc1Br`, the inhibition is -3.53%.

As to `O=S(=O)(NN=C1CCCCCCC1)c1ccc(Br)cc1`, the inhibition is -0.57%.

On to `O=C(Nc1ccc(C(=O)O)cc1)/C(=C/c1ccc([N+](=O)[O-])cc1)NC(=O)c1ccccc1`, for which the inhibition was -0.04%.

Consider `O=C(NNC(=O)c1cc2c(s1)CCCC2)c1ccccc1`, for which the inhibition is -3.37%.

Regarding `O=C(Nc1nnc(CCOCCOCCc2nnc(NC(=O)c3ccco3)s2)s1)c1ccco1`, the inhibition is -2.12%.

With `COc1cccc(NC(=O)C(Sc2nnnn2C)c2ccccc2)c1` (configuration not stated), the inhibition was -7.84%.

In the case of `COc1cc(Br)c(-c2sc(Nc3ccccc3)n[n+]2-c2ccccc2)cc1OC`, the inhibition was -0.57%.

`Cc1ccc(OCC(=O)NCCCNC(=O)c2ccco2)cc1C`: the inhibition was 2.4%.

As for `Cc1cc(C)nc(Nc2n[nH]c(-c3ccccc3N)n2)n1`, the inhibition is 0.04%.

As for `CCN(CC)CCC(c1ccc2c(c1)OCO2)c1c(OC)cc(OC)c2c(-c3ccccc3)cc(=O)oc12` (configuration not stated), the inhibition is 1.96%.

In the case of `COCCCNC(=O)C1CC(=O)N(CCc2ccccc2)C1` (configuration not stated), the inhibition was 0.11%.

Consider `COc1cc(/C=C/C(=O)OCC(=O)NC(=O)NCc2ccccc2)ccc1OCC#N`, for which the inhibition was -4.2%.

Take `Cc1ccc(-c2cc(C(=O)N/N=C/C=C/c3ccco3)c3ccccc3n2)cc1C`: the inhibition is 20% (active).

Regarding `Cc1sc(NC(=O)C2C3CCC(O3)C2C(=O)O)c(C(=O)OC(C)C)c1-c1ccc(Cl)cc1` (configuration not stated), the inhibition was 10.9%.

For the molecule `CCCCNCc1ccc(SC)cc1`, the inhibition is -2.43%.

Consider `OCCC1CN(Cc2ccc(Oc3ncccn3)cc2)CCN1CCc1ccccc1` (configuration not stated), for which the inhibition is -2.28%.

`Cc1ccc(-c2nc3ccccc3[nH]2)cc1N`: the inhibition is -2.81%.

Take `COc1ccc(-c2nc3c(s2)CCc2onc(-c4ccc(Br)cc4)c2-3)cc1`: the inhibition is -1.07%.

As for `O=C(Nc1cccc(-c2nc3ccccc3[nH]2)c1)c1ccc(C(=O)Nc2cccc(-c3nc4ccccc4[nH]3)c2)cc1`, the inhibition was 18.9% (active).

For `CCOc1ccc(NC(=O)NNC(=O)c2ccc(Cl)cc2Cl)cc1`, the inhibition is 3.13%.

Regarding `CCOc1ccc(CNC(=O)C2CCCN(c3nnc(C)c4c(C)n(-c5ccccc5)nc34)C2)cc1` (configuration not stated), the inhibition is 1.12%.

Turning to `O=C(NC(Cc1c[nH]c2ccccc12)C(=O)O)/C(=C/c1ccco1)NC(=O)c1ccccc1` (configuration not stated), the inhibition is -3.53%.

Consider `O=C(CCC1CCCC1)N=C1SC2CS(=O)(=O)CC2N1Cc1ccccc1` (configuration not stated), for which the inhibition was 5.06%.

Consider `Cc1ccccc1-n1c(SCC(=O)Nc2cccc3ccccc23)nc(O)cc1=O`, for which the inhibition is 15.6% (active).

Consider `Oc1c(CN2CCN(c3ccc(F)cc3)CC2)cc(Cl)c2cccnc12`, for which the inhibition is 35.2% (active).

With `Cc1nc(Cl)cc(N/N=C/c2ccccc2)n1`, the inhibition was -6.15%.

Turning to `COc1ccc(C)cc1-n1nnnc1SCc1nc2ccccc2c(=O)[nH]1`, the inhibition was 9.72%.

Regarding `COc1ccc(CCNC(=O)C2CC3Cn4c(nc5cc(C)c(C)cc54)C3N2C)cc1` (configuration not stated), the inhibition is -2.39%.

As to `Cc1ccc(OCCC(=O)OCC(=O)N2c3ccccc3NC(=O)C2(C)C)cc1`, the inhibition is 0.61%.

Turning to `Cc1ccccc1/C=C\c1nc(O)c([N+](=O)[O-])c(=O)[nH]1`, the inhibition is -3.61%.

Consider `O=C1N=C2SCCN2/C1=C\c1c(Cl)cccc1Cl`, for which the inhibition was 15.4% (active).

In the case of `CCOC(=O)c1c(Cc2ccc(Cl)cc2)c[nH]c1C`, the inhibition is 0.15%.

For `O=C1CCCCN1CCCC(=O)N1CCCC(Nc2ccc(F)cc2)C1` (configuration not stated), the inhibition was -8.73%.

Take `COc1cccc(/C=N/NC(=O)c2[nH]nc3c2CCc2ccccc2-3)c1O`: the inhibition was 25% (active).

For `CCOC(=O)Cc1cc(=O)[nH]c(=O)[nH]1`, the inhibition was -3.59%.

For the molecule `COc1cc2nc(Cl)nc(NCCO)c2cc1OC`, the inhibition is -3.14%.

Turning to `COc1ccc2nc(/N=C(\N)NC(=O)Nc3ccccc3)nc(C)c2c1`, the inhibition is 7.87%.

As for `Cc1ccc(C2=N/C(=C\c3ccc(OS(=O)(=O)c4ccc(C)cc4)cc3)C(=O)O2)cc1`, the inhibition was 0.93%.

In the case of `COc1cc(S(=O)(=O)N2CCOCC2)ccc1NC(=O)COc1ccc(N(C)S(=O)(=O)c2ccc(C)cc2)cc1`, the inhibition was 5.5%.

With `COc1ccc(/C=C/C(=O)OCC(=O)NCc2cccs2)cc1OC`, the inhibition is -2.5%.

Regarding `COc1ccc(C)cc1Nc1n[n+](-c2ccccc2)c(-c2cccc(Cl)c2Cl)s1`, the inhibition is 15.2% (active).

With `Cc1ccc(-n2nc3ccc(NC(=O)/C=C/c4ccco4)cc3n2)cc1C`, the inhibition was 19.2% (active).

In the case of `COCCCn1c(SCC(=O)Nc2oc(C)c3c(C)n[nH]c(=O)c23)nc2sc3c(c2c1=O)CCC3`, the inhibition was -2.04%.

With `COc1ccc(C2CC(c3cccs3)=NN2C(=O)CCC(=O)O)cc1OC` (configuration not stated), the inhibition was 0.57%.

Turning to `O=C(Cc1cccc2ccccc12)NNC(=O)Nc1ccc(Cl)cc1`, the inhibition is -1.41%.

Consider `C=CCN(CC=C)S(=O)(=O)c1ccc(C(=O)Nc2nc3c(s2)CCc2ccccc2-3)cc1`, for which the inhibition was 25.9% (active).

Regarding `COC(=O)c1c(C)c(C)nc(N)c1C#N`, the inhibition was -0.85%.

On to `O=C(/C=C/c1ccco1)Nc1ccc(Oc2ccccc2)cc1`, for which the inhibition was 3.61%.

Turning to `CCc1ccc(Nc2n[n+](-c3ccccc3)c(-c3cccc(Cl)c3Cl)s2)cc1`, the inhibition is 14.2%.

Take `COCCNC(=O)Nc1ccc2nc(-c3ccco3)c(-c3ccco3)nc2c1`: the inhibition is 22.8% (active).

Consider `[2H]C(CCOS(N)(=O)=O)c1ccccc1` (configuration not stated), for which the inhibition is -3.22%.

Consider `CCCCN(C)CCCNC(=O)c1cc(-c2cccs2)nc2ccccc12`, for which the inhibition is 1.01%.

On to `Cc1cc(NC(=O)OC(C)C)ccc1-c1ccc(NC(=O)OC(C)C)cc1C`, for which the inhibition was -5.37%.

Consider `C=CCNC(=O)CSc1nc2scc(-c3ccco3)c2c(=O)n1CC=C`, for which the inhibition was 3.47%.

Turning to `COC(=O)N1CN(C(=O)OC)CN(C(=O)OC)C1`, the inhibition is -3.93%.

In the case of `Cc1ccc(NS(=O)(=O)c2ccc(N/N=C/c3ccccc3OCC(=O)O)c([N+](=O)[O-])c2)c(C)c1`, the inhibition is 21.9% (active).

Consider `C#CCOCCOCCOCCNc1nc(N2CCN(C(=O)[C@H](CCCCN)n3cc(CCC(=O)O)nn3)CC2)nc(N2CCN(C(=O)[C@H](CCCCN)n3cc(CC(C)O)nn3)CC2)n1` (some centres not stated), for which the inhibition was 5.96%.

On to `COc1cccc(NC(=O)C/C(C)=N/NC(=O)C2CCCCC2)c1`, for which the inhibition was 4.45%.

Turning to `Cc1cc(-c2csc(N)n2)c(C)n1-c1ccccc1`, the inhibition is 25.1% (active).

Consider `CCCCn1c(N)c(N(CC(C)C)C(=O)c2cccc(S(=O)(=O)N3CC(C)OC(C)C3)c2)c(=O)[nH]c1=O` (configuration not stated), for which the inhibition is -0.35%.

For `CCCCCCCCCCOC(=O)Cn1c(COc2ccc(C)cc2)[n+](C)c2ccccc21`, the inhibition is 44.7% (active).

`CC(=O)c1ccc(N2CCN(C(=O)C3CCN(S(=O)(=O)c4ccc5c(c4)CC(C)N5C(=O)C4CC4)CC3)CC2)cc1` (configuration not stated): the inhibition was 8.74%.

For `CN(C)/C=C(/C(=O)c1ccc(Cl)cc1)S(=O)(=O)c1ccccc1`, the inhibition is 0.05%.

Take `CC1CCCCN1S(=O)(=O)c1ccc(S(=O)(=O)N(CC(=O)Nc2ccccc2)Cc2cccs2)cc1` (configuration not stated): the inhibition was 3.05%.

`Cc1nn(C)c(Oc2ccc(Cl)cc2)c1C=O`: the inhibition is -4.58%.

Consider `C=CCOc1cccc(C2C(C(=O)c3ccc(C)o3)=C(O)C(=O)N2CCCn2ccnc2)c1` (configuration not stated), for which the inhibition is 17.4% (active).

On to `Cc1ccc(Cn2nnc3c(=O)[nH]c(C4CCN(S(=O)(=O)/C=C/c5ccccc5)CC4)nc32)cc1`, for which the inhibition was 20.9% (active).

With `Cc1nc2ccccc2c(=O)n1NC(=O)c1ccc(Cl)c([N+](=O)[O-])c1`, the inhibition was 2.24%.

On to `CC(=O)Oc1ccccc1C1=NN(C(C)=O)C(c2ccccc2)C1` (configuration not stated), for which the inhibition was -2.36%.

In the case of `CCc1sc(C(=O)N2CCN(CC(=O)Nc3cccc(F)c3)CC2)cc1C`, the inhibition was -1.08%.

On to `CC1CCCCN1S(=O)(=O)c1ccc(C(=O)Nc2nnc(-c3cccs3)o2)cc1` (configuration not stated), for which the inhibition was 25.9% (active).

With `Cc1ccc(CNC(=O)CCN2C(=O)[C@@H]3Cc4ccccc4CN3C2=O)cc1`, the inhibition was 3.38%.

In the case of `CC(C)NC(=O)NC(=O)COC(=O)c1ccc(NC(=O)CC#N)cc1`, the inhibition was -2.32%.

Consider `COC(=O)Cn1cc(/C=C/[N+](=O)[O-])c2ccccc21`, for which the inhibition is -3.58%.

`CCOc1ccc(NC(=O)c2ccc(NC(=O)COC(=O)c3ccc(NC(=O)CC#N)cc3)cc2)cc1`: the inhibition was 75.8% (active).

For `Cc1cccc(Nc2nnc(SCC(=O)c3c(N)n(C4CC4)c(=O)[nH]c3=O)s2)c1C`, the inhibition was -0.71%.

Turning to `Cc1ncc(CO)c(/C=N/NC(=O)c2cccc(S(=O)(=O)N3CCCC3)c2)c1O`, the inhibition was 2.87%.

For `CSc1ncccc1C(=O)Nc1ccc2c(c1)OCO2`, the inhibition is -1.92%.

As to `CC(C)=CC(=O)Nc1nnc(-c2ccc(F)cc2)s1`, the inhibition was -5.78%.

Regarding `CC1(C)C2CC=C(/C=N/NC(=O)c3ccc(Cl)cc3)C1C2` (configuration not stated), the inhibition was 0.59%.

Regarding `CC1=NN(c2ccccc2)C(=O)C1C(=O)c1ccc([N+](=O)[O-])cc1` (configuration not stated), the inhibition is -1.75%.

With `CCOc1cc(/C=C2/N=C(c3ccc(C(C)(C)C)cc3)OC2=O)cc(Cl)c1OS(C)(=O)=O`, the inhibition is 16% (active).

Take `Cc1ccc(C2Nc3cccc4cccc(c34)N2)cc1`: the inhibition was 1.42%.

In the case of `CCS(=O)(=O)C1=NSC2=NC(=O)/C(=C\c3ccc(OS(=O)(=O)c4ccccc4)cc3)C(=N)N21`, the inhibition was 1.95%.

As to `O=C(CCN1C(=O)[C@@H]2Cc3ccccc3CN2C1=O)NCCc1ccccc1`, the inhibition was -2.43%.

As to `CS(=O)(=O)N(CC(=O)N1CCN(c2cccc(Cl)c2)CC1)c1ccccc1`, the inhibition was -1.41%.

As for `Brc1ccc(C2=CC(c3ccco3)n3ncnc3N2)cc1` (configuration not stated), the inhibition was 0.45%.
